Experimental data reported in publication PMC5913336, “True equilibrium measurement of transcription factor-DNA binding affinities using automated polarization microscopy”.

Molecular target: Cic (Drosophila melanogaster, UniProt Q9U1H0 483-565)
Experiment: FP; 33 mM phosphate pH 7.0, 90 mM NaCl, 0.01% Tween 20, 0.1 mM DTT, 0.5% agarose; room temperature
Settings: tags: N-GST (pGEX-6P-1, kept); dsDNA, one strand shown

**Q.** Which binding signal does the source give for CATTGAATGGGGT here?
**A.** 1.53 Kd / Kd of best base at the position

**Q.** CGCTGAATGGGGT was tested. Which binding signal did it give?
**A.** 3.22 Kd / Kd of best base at the position

**Q.** How did the Kd turn out when CGTTGAATGGGGT was run?
**A.** ~0.0341 µM

**Q.** CCTTGAATGGGGT was tested. Which binding signal did it give?
**A.** 1.89 Kd / Kd of best base at the position

**Q.** With CGTTGAATGCGGT as the sequence, how does the binding signal read?
**A.** 7.69 Kd / Kd of best base at the position

**Q.** For CGTTGAATGGGTT, which binding signal is on record?
**A.** 1.85 Kd / Kd of best base at the position

**Q.** With CTTTGAATGGGGT as the sequence, how does the binding signal read?
**A.** 1.85 Kd / Kd of best base at the position

**Q.** How did the binding signal turn out when CGTTGAATGGGGC was run?
**A.** 2.65 Kd / Kd of best base at the position

**Q.** Which binding signal does the source give for CGTTGGATGGGGT here?
**A.** 20.4 Kd / Kd of best base at the position

**Q.** CGTTGAATTGGGT was tested. Which binding signal did it give?
**A.** 6.71 Kd / Kd of best base at the position

**Q.** Which binding signal does the source give for CGTTTAATGGGGT here?
**A.** 4.43 Kd / Kd of best base at the position

**Q.** CGTCGAATGGGGT was tested. Which binding signal did it give?
**A.** 12.4 Kd / Kd of best base at the position

**Q.** How did the binding signal turn out when CGTTGAATGGGAT was run?
**A.** 1.93 Kd / Kd of best base at the position

**Q.** How did the binding signal turn out when CGTTAAATGGGGT was run?
**A.** 3.06 Kd / Kd of best base at the position

**Q.** For CGTGGAATGGGGT, which binding signal is on record?
**A.** 17.5 Kd / Kd of best base at the position

**Q.** For CGTTGAATGGTGT, which binding signal is on record?
**A.** 2.29 Kd / Kd of best base at the position

**Q.** CGTTGAATGGCGT was tested. Which binding signal did it give?
**A.** 2 Kd / Kd of best base at the position

**Q.** For CGTTGAAGGGGGT, which binding signal is on record?
**A.** 11.1 Kd / Kd of best base at the position

**Q.** With CGTTGAATGAGGT as the sequence, how does the binding signal read?
**A.** 2.2 Kd / Kd of best base at the position

**Q.** With CGTTGATTGGGGT as the sequence, how does the binding signal read?
**A.** 8.11 Kd / Kd of best base at the position

**Q.** For CGATGAATGGGGT, which binding signal is on record?
**A.** 2.02 Kd / Kd of best base at the position

**Q.** For CGTTGAATGGGCT, which binding signal is on record?
**A.** 1.86 Kd / Kd of best base at the position

**Q.** With CGTTCAATGGGGT as the sequence, how does the binding signal read?
**A.** 1.93 Kd / Kd of best base at the position

**Q.** For CGTTGAATAGGGT, which binding signal is on record?
**A.** 6.64 Kd / Kd of best base at the position

**Q.** Which binding signal does the source give for CGTTGAGTGGGGT here?
**A.** 7.68 Kd / Kd of best base at the position

**Q.** Which binding signal does the source give for CGTTGCATGGGGT here?
**A.** 17.1 Kd / Kd of best base at the position

**Q.** How did the binding signal turn out when CGTTGAATGTGGT was run?
**A.** 4.08 Kd / Kd of best base at the position

**Q.** Which binding signal does the source give for GGTTGAATGGGGT here?
**A.** 1.41 Kd / Kd of best base at the position

**Q.** How did the binding signal turn out when CGTTGACTGGGGT was run?
**A.** 3.64 Kd / Kd of best base at the position

**Q.** Which binding signal does the source give for CGTAGAATGGGGT here?
**A.** 5.55 Kd / Kd of best base at the position

**Q.** For CGTTGAACGGGGT, which binding signal is on record?
**A.** 10.1 Kd / Kd of best base at the position

**Q.** Which binding signal does the source give for CGTTGAAAGGGGT here?
**A.** 8.64 Kd / Kd of best base at the position

**Q.** CGGTGAATGGGGT was tested. Which binding signal did it give?
**A.** 2.27 Kd / Kd of best base at the position

**Q.** How did the binding signal turn out when CGTTGAATGGGGG was run?
**A.** 2.15 Kd / Kd of best base at the position

**Q.** Which binding signal does the source give for TGTTGAATGGGGT here?
**A.** 1.66 Kd / Kd of best base at the position

**Q.** With CGTTGTATGGGGT as the sequence, how does the binding signal read?
**A.** 5.33 Kd / Kd of best base at the position

**Q.** For CGTTGAATCGGGT, which binding signal is on record?
**A.** 7.88 Kd / Kd of best base at the position

**Q.** CGTTGAATGGGGA was tested. Which binding signal did it give?
**A.** 2.36 Kd / Kd of best base at the position

**Q.** For CGTTGAATGGAGT, which binding signal is on record?
**A.** 1.79 Kd / Kd of best base at the position
